The source of these data is PubChem BioAssay (EPA / NIEHS).

Assay [1] in a line: APR_HepG2_CellLoss_72hr: Apredica 72-hour HepG2 Assay for Cell Loss (AID 2282915). The following applies: high-content imaging. The procedure, abridged: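 Cell number comes from Hoechst 33342-labelled nuclei, imaged at 20x after 3.7% formaldehyde fixation. Dosing was 0.39–200 uM, ten concentrations in duplicate, 0.5% DMSO final, for 72 h. Bidirectional fit relative to DMSO baseline.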

A short description of assay [2]: APR_HepG2_P-H2AX_72hr: Apredica 72-hour HepG2 Assay for H2AX Phosphorylation (AID 2282916).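 Also: phospho-histone H2A.x immunostain intensity per cell marking DNA damage.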 The conditions noted are these: imaging, actives raise or lower the signal. In short, it runs like this:
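Phospho-histone H2A.x immunofluorescence, multiplexed with Hoechst and c-Jun, quantified by high-content imaging. Compounds applied to HepG2 for 72 h across ten concentrations (0.39–200 uM, 0.5% DMSO), in duplicate; DMSO baseline.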

Assay [3] in a line: APR_HepG2_MitoMembPot_72hr: Apredica 72-hour HepG2 Assay for Mitochondrial Membrane Potential (AID 2282917). The conditions noted are these: imaging, actives raise or lower the signal. The procedure, abridged: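 Membrane potential read by MitoTracker Red CMXRos (250 nM, 30 min, pre-fixation) fluorescence imaging of HepG2 after 72 hr exposure. Ten concentrations, 0.39–200 uM, duplicate wells, 0.5% DMSO; fitted in both directions against DMSO baseline.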

Assay [4] in a line: APR_HepG2_MitoticArrest_72hr: Apredica 72-hour HepG2 Assay for Mitotic Arrest (AID 2282918). The conditions noted are these: high-content imaging, actives raise or lower the signal. In short, it runs like this: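 Mitotic arrest in HepG2 is scored from phospho-histone H3 staining after 72 hr dosing across 0.39–200 uM, with DMSO at 0.5% v/v. Nuclei are identified by Hoechst 33342 and fluorescence intensity is quantified per cell.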

Assay [5] in a line: APR_HepG2_MicrotubuleCSK_72hr: Apredica 72-hour HepG2 Assay for Microtubule CSK Stabilty (AID 2282919). The following applies: HepG2 microtubule cytoskeleton, high-content imaging, actives raise or lower the signal. The procedure, abridged: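 High-content imaging of alpha-tubulin staining in fixed HepG2 cells after 72 hr treatment with ten concentrations from 0.39 to 200 uM (0.5% DMSO). Fitting was bidirectional against DMSO; taxol served as positive control.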

The nature of assay [6]: APR_HepG2_P-H2AX_24hr: Apredica 24-hour HepG2 Assay for H2AX Phosphorylation (AID 2282920). The conditions noted are these: high-content imaging, actives raise or lower the signal. The procedure, abridged: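 Signal comes from a FITC-labeled secondary detecting phospho-histone H2A.x in fixed HepG2 cells, quantified by automated imaging at 20x. Dosing ran 24 hr across 0.39–200 uM with 0.5% v/v DMSO.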

The nature of assay [7]: APR_HepG2_StressKinase_72hr: Apredica 72-hour HepG2 Assay for Stress Kinase (AID 2282921). The following applies: HepG2 stress kinase (phospho-c-Jun) imaging, actives raise or lower the signal. The procedure, abridged: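 Stress kinase signal is phospho-c-Jun immunofluorescence (1:500 primary, Cy3 secondary) in fixed, permeabilized human HepG2 cells imaged at 20x. Exposure lasted 72 hr over ten concentrations from 0.39 to 200 uM, 0.5% DMSO, in duplicate. Bidirectional fit versus DMSO.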

The nature of assay [8]: APR_HepG2_StressKinase_24hr: Apredica 24-hour HepG2 Assay for Stress Kinase (AID 2282922). The following applies: HepG2 stress kinase (phospho-c-Jun) imaging, actives raise or lower the signal. The procedure, abridged:
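High-content imaging of phospho-c-Jun immunofluorescence in fixed, permeabilized HepG2 cells after 24 h dosing. Ten concentrations, 0.39 to 200 uM, run in duplicate at 0.5% v/v DMSO; gain or loss of signal versus DMSO.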

Assay [9] can be described thus: APR_HepG2_MitoMass_72hr: Apredica 72-hour HepG2 Assay for Mitochondrial Mass (AID 2282924).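 Also: MitoTracker Red CMXRos stain intensity per cell imaged as mitochondrial mass.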 The conditions noted are these: high-content imaging, actives raise or lower the signal. The procedure, abridged: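 Readout is imaged MitoTracker Red (250 nM, 30 min, pre-fixation) signal, fitted bidirectionally against DMSO baseline. Human HepG2 liver cells received compound 0.39–200 uM in duplicate for 72 hr, final DMSO 0.5%.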

A short description of assay [10]: APR_HepG2_NuclearSize_72hr: Apredica 72-hour HepG2 Assay for Nuclear Size (AID 2282925). The conditions noted are these: high-content imaging, actives raise or lower the signal. The procedure, abridged: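 Nuclear size was read by high-content imaging of Hoechst 33342 stain after formaldehyde fixation. Compounds ran 72 h on HepG2 at 0.39 to 200 uM, with final DMSO 0.5% v/v. Curves fitted both directions relative to DMSO control.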

Assay [11] in a line: ATG_CRE_CIS: Attagene CIS-FACTORIAL HepG2 Assay for human cAMP Responsive Element (CRE) binding protein 3 (AID 2282926). The conditions noted are these: HepG2 CRE cis-reporter, Attagene multiplexed mRNA; actives raise or lower the signal. In short, it runs like this: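 Cells carrying cis-regulated reporter constructs respond through their own endogenous factors. After 24 h treatment, RNA is reverse-transcribed, amplified, labelled and sized by capillary electrophoresis; up- and down-regulation are both scored against vehicle.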

The target in assay [12] is CCAAT/enhancer-binding protein beta (Homo sapiens) (UniProt P17676). Description: ATG_C_EBP_CIS: Attagene CIS-FACTORIAL HepG2 Assay for human CCAAT/Enhancer Binding Protein (C/EBP) beta (AID 2282927). The conditions noted are these: HepG2 Attagene cis-factorial transcription factor reporter; actives raise or lower the signal. In short, it runs like this: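 Changes in reporter mRNA, rather than exogenous chimeric receptor activity, reflect native C/EBP signalling in transfected HepG2 cells dosed for 24 h; transcripts are detected by RT-PCR and capillary electrophoresis.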
Chain of CCAAT/enhancer-binding protein beta (Homo sapiens) (P17676 whole entry, looked up): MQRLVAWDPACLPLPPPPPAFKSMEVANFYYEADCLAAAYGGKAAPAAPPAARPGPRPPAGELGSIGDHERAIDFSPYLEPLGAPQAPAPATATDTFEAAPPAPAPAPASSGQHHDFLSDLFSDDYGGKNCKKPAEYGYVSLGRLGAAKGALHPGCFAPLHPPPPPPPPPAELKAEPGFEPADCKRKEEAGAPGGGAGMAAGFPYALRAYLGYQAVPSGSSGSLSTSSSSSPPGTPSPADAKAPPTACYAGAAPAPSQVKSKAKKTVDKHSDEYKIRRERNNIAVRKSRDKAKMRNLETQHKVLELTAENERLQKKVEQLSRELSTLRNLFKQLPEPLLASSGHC

The nature of assay [13]: ATG_CMV_CIS: Attagene CIS-FACTORIAL HepG2 Assay for human CMV (Internal Marker) (AID 2282928).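 Also: endpoint acts as a background internal control marker rather than a target.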 The following applies: HepG2 CMV promoter reporter, transcription factor profiling; actives raise or lower the signal. In short, it runs like this: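 Fluorescence intensity of RT-PCR-derived reporter fragments, resolved by capillary electrophoresis, gives the signal. HepG2 liver cells bearing transfected cis-element reporters were treated 24 h; activity in either direction was fit relative to DMSO-treated controls.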

Assay [14] in a line: ATG_DR4_LXR_CIS: Attagene CIS-FACTORIAL HepG2 Assay for human Liver X Receptor (LXR), DR4 submotif (AID 2282929). The following applies: HepG2 Attagene DR4 cis-reporter, mRNA transcription; actives raise or lower the signal. The procedure, abridged: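 Cells were transfected with multiple reporter transcription units, exposed to chemicals for 24 hours, then lysed for RNA. Reporter mRNA induction was measured by RT-PCR with capillary electrophoresis detection and fitted in both directions relative to DMSO.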

Assay [15] has as its target Aryl hydrocarbon receptor (Homo sapiens) (UniProt P35869). Description: ATG_Ahr_CIS: Attagene CIS-FACTORIAL HepG2 Assay for human Aryl Hydrocarbon Receptor (Ahr) (AID 2282930). The following applies: HepG2 AhR cis-factorial reporter transcription; actives raise or lower the signal. In short, it runs like this:
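HepG2, transient MRTU (cis) transfection, 24 h exposure. RNA → cDNA → PCR → 6-FAM primer extension → HpaI 2 h 37 C → CE. Fit: bidirectional, DMSO baseline.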

Assay [16] can be described thus: ATG_AP_1_CIS: Attagene CIS-FACTORIAL HepG2 Assay for human Activator Protein 1 (AP-1) (AID 2282931). The conditions noted are these: HepG2 Attagene cis-factorial AP-1 reporter mRNA; actives raise or lower the signal. In short, it runs like this: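 Endogenous transcription-factor activity in human HepG2 liver cells is read through a cis-promoter reporter transcript, sampled 24 h after dosing. Detection uses RT-PCR with capillary electrophoresis; values come from bidirectional fitting relative to DMSO.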

Assay [17] is described as follows: ATG_AP_2_CIS: Attagene CIS-FACTORIAL HepG2 Assay for human Activator Protein 2 (AP-2) (AID 2282932). The following applies: HepG2 AP-2 cis-reporter, Attagene transcription factor profiling; actives raise or lower the signal. The procedure, abridged:
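Endogenous transcription factor activity is reported through transfected multiplex reporter constructs in HepG2, after 24 h of compound exposure. Transcripts were quantified by RT-PCR and capillary electrophoresis of fluorescent fragments. Bidirectional fit against DMSO.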

Assay [18] can be described thus: ATG_BRE_CIS: Attagene CIS-FACTORIAL HepG2 Assay for human Bone Morphogenetic Protein (BMP) Response Element (BRE) (AID 2282933). The conditions noted are these: HepG2 BMP response element reporter, Attagene transcription factor profiling; actives raise or lower the signal. In short, it runs like this: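 After a 24 h chemical treatment, transiently transfected HepG2 cells were lysed for RNA; reporter transcripts were quantified by fluorescent RT-PCR and capillary electrophoresis, normalised to DMSO.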

Assay [19] concerns the target Retinoic acid receptor alpha (Homo sapiens) (UniProt P10276). Description: ATG_DR5_RAR_CIS: Attagene CIS-FACTORIAL HepG2 Assay for human Retinoic Acid Receptor Alpha (RARE), DR5 submotif (AID 2282934). The following applies: HepG2 Attagene cis-factorial RARE DR5 reporter, mRNA; actives raise or lower the signal. In short, it runs like this:
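HepG2, transient cis-reporter transfection, 24 h exposure. mRNA readout: RT-PCR, FAM label, HpaI cut, capillary electrophoresis. DMSO baseline, gain/loss fitting.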

The nature of assay [20]: APR_HepG2_p53Act_72hr: Apredica 72-hour HepG2 Assay for p53 Activation (AID 2282923).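 Also: average cellular p53 protein immunofluorescence intensity in HepG2 cells.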 The following applies: high-content imaging, actives raise or lower the signal. In short, it runs like this:
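After 72 h with compound (ten points, 0.39 to 200 uM, final DMSO 0.5% v/v), fixed HepG2 cells were labelled with sheep anti-p53 and Hoechst 33342 and imaged; gain or loss versus DMSO scored.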

Activity calls are given as the source filed them. The calls were made as follows: active = hit-call score of the fitted dose curve at least 0.9, where 1 is the maximum; inactive = score below 0.9.

Chain of Aryl hydrocarbon receptor (Homo sapiens) (P35869 whole entry, looked up): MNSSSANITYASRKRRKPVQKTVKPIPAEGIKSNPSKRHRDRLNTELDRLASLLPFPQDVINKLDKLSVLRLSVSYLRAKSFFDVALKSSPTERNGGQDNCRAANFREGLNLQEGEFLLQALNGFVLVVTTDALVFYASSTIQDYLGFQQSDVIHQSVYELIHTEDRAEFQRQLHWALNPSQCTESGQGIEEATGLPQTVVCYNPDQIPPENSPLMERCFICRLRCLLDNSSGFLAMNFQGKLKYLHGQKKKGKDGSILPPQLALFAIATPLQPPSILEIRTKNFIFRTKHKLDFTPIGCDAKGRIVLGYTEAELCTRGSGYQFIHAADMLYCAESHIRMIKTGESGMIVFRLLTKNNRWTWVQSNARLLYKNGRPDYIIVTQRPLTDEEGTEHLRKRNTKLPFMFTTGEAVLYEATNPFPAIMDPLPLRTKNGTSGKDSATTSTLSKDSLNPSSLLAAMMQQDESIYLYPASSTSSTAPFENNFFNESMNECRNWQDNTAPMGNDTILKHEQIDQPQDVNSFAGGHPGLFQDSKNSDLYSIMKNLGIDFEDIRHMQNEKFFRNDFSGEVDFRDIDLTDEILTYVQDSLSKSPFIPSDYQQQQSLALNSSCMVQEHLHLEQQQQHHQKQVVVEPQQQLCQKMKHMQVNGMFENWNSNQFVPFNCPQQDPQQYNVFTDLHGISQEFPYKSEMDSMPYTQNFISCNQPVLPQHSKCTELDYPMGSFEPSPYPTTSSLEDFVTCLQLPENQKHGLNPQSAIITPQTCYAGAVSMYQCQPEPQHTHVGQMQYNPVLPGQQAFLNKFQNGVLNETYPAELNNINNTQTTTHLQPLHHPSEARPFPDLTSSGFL
Chain of Retinoic acid receptor alpha (Homo sapiens) (P10276 whole entry, looked up): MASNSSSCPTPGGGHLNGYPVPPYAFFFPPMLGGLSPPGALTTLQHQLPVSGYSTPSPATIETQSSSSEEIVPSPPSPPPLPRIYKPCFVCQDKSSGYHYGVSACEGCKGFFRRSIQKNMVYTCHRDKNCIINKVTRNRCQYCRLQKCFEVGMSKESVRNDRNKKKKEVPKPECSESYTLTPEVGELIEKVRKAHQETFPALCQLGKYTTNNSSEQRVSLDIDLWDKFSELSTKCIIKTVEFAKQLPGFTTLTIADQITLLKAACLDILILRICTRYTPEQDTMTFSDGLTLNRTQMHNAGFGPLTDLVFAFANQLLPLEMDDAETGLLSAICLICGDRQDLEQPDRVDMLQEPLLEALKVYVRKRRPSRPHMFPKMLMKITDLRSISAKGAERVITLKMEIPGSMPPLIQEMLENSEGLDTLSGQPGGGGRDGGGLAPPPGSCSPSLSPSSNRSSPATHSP

In the case of `OC[C@H]1O[C@@](CO)(O[C@H]2O[C@H](CO)[C@@H](O)[C@H](O)[C@H]2O)[C@@H](O)[C@@H]1O`, the molecule was called inactive in [1], in [2], in assay [3], in assay [4], in assay [5] and in [6]. In addition, the outcome in assay [7], in [8], in assay [9], in assay [10], in assay [11] and in assay [12] was inactive. In addition, the result in [13], in [14], in assay [15], in [16], in assay [17] and in assay [18] was inactive. The outcome in [19] was inactive.

What is called AC50 is the concentration giving half of the maximal activity seen. Regarding `COc1cc2c(c(OC)c1OC)-c1ccc(OC)c(=O)cc1[C@@H](NC(C)=O)CC2`, the AC50 is 0.0536 µM (active) in [1]; 0.0815 µM (active) in assay [2]; 0.0391 µM (active) in assay [4]; 0.0628 µM (active) in assay [5]; 0.0797 µM (active) in assay [6]; 0.0456 µM (active) in assay [7]. For the same molecule, the AC50 was 0.0391 µM (active) in [8]; 0.0703 µM (active) in assay [13]; 0.123 µM (active) in assay [16]; 61.1 µM (active) in assay [17]; 4.6 µM (active) in assay [18]. In addition, the molecule was called inactive in assay [3], in assay [9], in assay [10], in assay [11], in [12] and in assay [14]. Further, the molecule was called inactive in [15] and in assay [19].

As for `OCCNCCO`, the molecule was classed as inactive in [1], in assay [2], in assay [3], in [4], in assay [5] and in [6]. The molecule was called inactive in [7], in assay [8], in assay [9], in assay [10], in [11] and in assay [12]. For the same molecule, the result in [14], in assay [15], in assay [16], in [17], in [18] and in assay [19] was inactive.

As for `CCCCCCCC1CCC(=O)O1` (configuration not stated), the molecule was called inactive in assay [1], in [2], in assay [3], in assay [4], in [6] and in assay [7]. For the same molecule, the call in [8], in [20], in [9], in assay [12], in assay [14] and in assay [15] was inactive. In addition, the molecule was called inactive in assay [17], in [18] and in [19].

On to `OC(Cn1cncn1)(Cn1cncn1)c1ccc(F)cc1F`, for which the call in assay [1], in [2], in assay [4], in assay [5], in assay [6] and in assay [7] was inactive. For the same molecule, the call in [8], in assay [20], in [9], in assay [10], in [11] and in [12] was inactive. Also, the molecule was called inactive in [13], in [14], in assay [15], in assay [16] and in assay [17].

For the molecule `CCCCCCCCCC`, the molecule was classed as inactive in [1], in assay [2], in assay [3], in assay [4], in assay [5] and in assay [6]. The outcome in assay [7], in assay [8], in [20], in [9], in assay [10] and in assay [11] was inactive. The result in assay [12], in [14], in [15], in assay [16] and in assay [17] was inactive.

For the molecule `O=C1CN(N=Cc2ccc([N+](=O)[O-])o2)C(=O)N1`, the AC50 is 41.9 µM (active) in [1]; 65.2 µM (active) in [2]; 58.3 µM (active) in assay [4]; 56.7 µM (active) in [6]; 46.8 µM (active) in assay [20]; 90.5 µM (active) in assay [9]. Moreover, the AC50 in assay [13] is 45.7 µM (active); in assay [16], 68.5 µM (active). Also, the call in [3], in assay [7], in assay [8], in [11], in assay [12] and in [14] was inactive. The result in assay [15], in assay [17] and in assay [19] was inactive.
